Measured values reported in PubChem BioAssay (NCI).
The panel holds about 83,000 compounds, 20% with a hit somewhere; the sample as a whole holds those more often.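 Treatment: one concentration, 48 hours, 96-well format. Scoring: percent growth, with anything below 10 considered active.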 Active and inactive are the calls of the source.

Key:
Experiment in all cases: NCI-60 one-dose screen, 48 h (100 = growth as untreated, 0 = no growth, -100 = all killed)
Conditions in all cases: 10 µM unless noted
[1] = test system: T-47D breast
[2] = test system: BT-549 breast
[3] = test system: MDA-MB-435 melanoma
[4] = test system: SW-620 colon
[5] = test system: HCT-116 colon
[6] = test system: HCC-2998 colon
[7] = test system: KM12 colon

Measured: growth

CCN1C(=O)N(CC)C2C1NN=c1s/c(=C\c3cccc([N+](=O)[O-])c3)c(=O)n12 (stereo not drawn)
inactive: [1] 59.3% | [2] 12.5% | [4] 21.1% | [5] 11% | [6] 15.9% | [7] 12.1%
active: [3] -30.4%

COC(=O)/C=C1/SC(=Nc2ccc(C)cc2)N(CCc2c[nH]c3ccc(O)cc23)C1=O
active: [2] 9.38%
inactive: [1] 35% | [3] 14.9% | [4] 44.2% | [5] 16.9% | [6] 46.7% | [7] 43.6%

CC(C)c1ccc(COCc2cc(CN3CCCC3)c(O)c3ncccc23)cc1
inactive: [2] 13.1% | [3] 20.2% | [6] 14.6% | [7] 14.1%
active: [1] -7.55% | [4] 3.8% | [5] 5.58%

O=[N+]([O-])c1ccc(N/N=C(/C(=N/Nc2ccc([N+](=O)[O-])cc2)c2ccccc2)c2ccccc2)cc1
inactive: [1] 88.8% | [2] 102% | [3] 86.4% | [4] 47.6% | [5] 51.7% | [6] 105% | [7] 106%

NC(=O)c1c(NC(=O)c2ccccc2)sc2c1CCC(=O)C2
active: [1] -9.93% | [2] 9.17% | [3] 8.22% | [5] 8.7% | [7] 5.17%
inactive: [4] 15.5%

C=C(C)[C@@H]1CC[C@]2(C(=O)NCCNCCN)CC[C@]3(C)[C@H](CC[C@@H]4[C@@]5(C)C/C(=C/c6ccncc6)C(=O)C(C)(C)[C@@H]5CC[C@]43C)[C@@H]12
inactive: [1] 80.8% | [2] 95.2% | [3] 92.7% | [4] 92.7% | [5] 83.7% | [6] 91.6% | [7] 96.9%

Cc1ccc(-c2nn(-c3ccccc3)cc2C=C2C(=O)ON=C2C(C)C)cc1
inactive: [1] 78.6% | [2] 113% | [3] 63.5% | [4] 47.2% | [5] 26% | [6] 68.7% | [7] 69.8%

COc1ccc(NC(=O)c2sc3nc(C)c(C(=O)/C=C/c4cccc(OC)c4)cc3c2N)cc1
active: [4] 0.0421%
inactive: [1] 49.5% | [2] 56.3% | [3] 13.6% | [5] 22.8% | [6] 23.8% | [7] 25.7%

Cc1cc2c([nH]1)CSc1cc(S(=O)(=O)c3ccccc3)c(=O)[nH]c1-2
inactive: [3] 10.6% [100 µM] | [4] 23.8% [100 µM] | [6] 12.4% [100 µM]
active: [1] 4.92% [100 µM] | [2] -12.2% [100 µM] | [5] 1.35% [100 µM] | [7] -37.2% [100 µM]

O=C1/C(=C/c2ccc(F)cc2)COc2ccc(O)cc21
inactive: [1] 86.6% | [2] 78.2% | [3] 62.9% | [4] 26% | [5] 23.6% | [6] 90% | [7] 45.9%

C=CCc1c(O)c(C(=O)/C=C/c2ccc(Cl)cc2)c(OC)c2ccoc12
inactive: [1] 39.9% | [2] 47.8% | [3] 18.2% | [4] 37.3% | [5] 17.2% | [6] 63.3% | [7] 41.1%

N#Cc1cccc(NC(=O)c2oc3ccccc3c2-c2cnn(-c3ccccc3)c2)c1
inactive: [1] 49.6% [50 µM] | [2] 72.5% [50 µM] | [3] 97.9% [50 µM] | [4] 89% [50 µM] | [5] 70.9% [50 µM] | [6] 71.1% [50 µM] | [7] 81.5% [50 µM]

C/C(=C(/c1ccc(Cl)cc1)c1ccc(OCCN2CCCC2)cc1)c1ccc(Cl)cc1
inactive: [1] 59.5% | [2] 96.5% | [3] 89.6% | [4] 54.6% | [6] 102% | [7] 52.4%

COC(=O)CNC(=O)[C@H](Cc1ccccc1)NCc1ccncc1
inactive: [1] 89.6% | [2] 96.4% | [3] 110% | [4] 102% | [5] 100% | [6] 103% | [7] 103%

CCc1ccc(C(=O)/C=C/C23c4ccccc4C(c4ccccc42)C2C(=O)NC(=O)C23)cc1 (stereo not drawn)
active: [2] -7.29% | [3] -46.6% | [4] 8.84% | [5] -40%
inactive: [1] 21.9% | [6] 24.5% | [7] 11.2%

Fc1cc(F)cc(C(c2c[nH]c3ccccc23)c2c[nH]c3ccccc23)c1
inactive: [1] 97% | [2] 135% | [3] 103% | [4] 93% | [5] 89.8% | [7] 97.5%

N#Cc1nn(-c2cc(=O)[nH]c3ccc(Cl)cc23)c(N)c1C#N
inactive: [1] 67.2% | [2] 87.9% | [3] 125% | [4] 91.1% | [5] 84.4% | [6] 92.7% | [7] 106%

CNC(=O)c1c(NC(=O)c2ccc(C(F)(F)F)cc2)sc2c1CCC(=O)C2
active: [1] -15.2% | [2] -14.1% | [3] 0.84% | [4] -55.8% | [5] -46.4% | [6] -39.3% | [7] -36.4%

O=C(/C=C(/C=C/c1cccc2[nH]ccc12)OB(F)F)/C=C/c1cccc2[nH]ccc12
active: [1] 7.95% | [2] -19.5% | [3] -34.4% | [4] 1.96% | [5] -84.7% | [6] -84.1% | [7] -17.3%

N#Cc1cccc(F)c1
inactive: [1] 101% | [2] 111% | [3] 105% | [4] 109% | [5] 106% | [6] 118% | [7] 110%

N#C/C(=C\c1ccc(-c2ccc(Cl)cc2)o1)C(=O)Nc1ncc(Cc2ccc(Cl)cc2)s1
inactive: [1] 14.3% | [2] 58.2% | [3] 21.2% | [4] 13.7% | [6] 77.5% | [7] 36.8%
active: [5] 3.14%

CCCCNC(=O)Oc1ccc(/C(=C(/CC)Cc2ccccc2)c2ccc(OCCN3CCCCCC3)cc2)cc1
active: [1] -24.9% | [5] -76.3%
inactive: [2] 87.3% | [3] 61.5% | [4] 25.1% | [6] 34% | [7] 37.5%

Cc1ccc(Sc2oc(-c3ccc(C)cc3)nc2[P+](c2ccccc2)(c2ccccc2)c2ccccc2)cc1
active: [1] 1.57% | [2] -30.9% | [3] -30.3% | [4] -5.3% | [5] 2.12% | [6] 1.79% | [7] -52.8%

CN(C)CCNC(=O)c1cccc(-c2cnc3ccc(-c4ccc5c(c4)OCO5)nn23)c1
inactive: [1] 75.2% | [2] 80.7% | [3] 86% | [4] 52.8% | [6] 77.3% | [7] 17.6%
active: [5] 5.58%

CCOC(=O)c1cc2c(=O)oc3ccccc3c2oc1=O
inactive: [1] 107% | [2] 99.4% | [3] 111% | [4] 105% | [5] 109% | [6] 102% | [7] 110%

COc1cc(C(=O)n2nc(N3CCN(C)CC3)c3cc(N)ccc32)cc(OC)c1OC
inactive: [1] 57.7% | [2] 27.9% | [4] 30% | [6] 89.7% | [7] 57.9%
active: [3] -12%

Cc1ccc(-c2nc(/C=C3/C(=O)Nc4ccccc43)c3ccccn23)cc1
inactive: [1] 80.7% | [2] 104% | [3] 94.3% | [4] 64.8% | [5] 66.8% | [6] 109% | [7] 88.4%

O=C(Nc1nn(-c2ccc(Cl)cc2Cl)nc1-c1ccccc1)c1ccccc1
inactive: [1] 103% | [2] 119% | [3] 95.3% | [4] 105% | [5] 84.3% | [6] 108% | [7] 80.8%

O=S(=O)(NCCNc1nccc(-c2c(-c3cccc(F)c3)nc3occn23)n1)c1ccc(Br)cc1
inactive: [1] 76.7% | [2] 103% | [3] 68.5% | [4] 91.8% | [5] 69.1% | [6] 106% | [7] 88.9%

N#Cc1c(-c2cccs2)cc(-c2cccnc2)[nH]c1=O
inactive: [1] 103% | [2] 102% | [3] 102% | [4] 101% | [5] 104% | [6] 114% | [7] 106%

COc1ccc(OC)c(C(=O)/C=C/c2cc3c(c(OC)c2OC)OCO3)c1
inactive: [1] 70.6% | [2] 65.6% | [3] 63.2% | [4] 68.8% | [5] 43.6% | [6] 86.3% | [7] 55%
